# Values joined by “and” are separate entries in the source; they are usually repeats but may differ in a detail not shown here. Equal values may be shown once.
# Key:
# Assay in all cases: growth inhibition (% activity, log2 RLU normalised to DMSO / staurosporine); higher = more growth inhibition
# Conditions in all cases: 33 µM
# [1] = system: DIPGX29 (H3.3 K27M diffuse intrinsic pontine glioma line)
# Summary of the method: (§1)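 In triplicate, pHGG cell lines and H9-derived neural stem cells were treated for 7 days at 37 °C, 5% CO2 with approved drugs at a single final concentration of about 33 μM, added by pin tool. CellTiter-Glo luminescence, after log2 transformation, was normalised on each plate to % activity between solvent and positive control wells. Growth inhibition is reported as the median across replicates.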
# [2] = system: DIPGX37 (H3.3 K27M diffuse intrinsic pontine glioma line)
# Summary of the method: as §1
# [3] = system: DIPGX7 (H3.3 K27M diffuse intrinsic pontine glioma line)
# Summary of the method: as §1
# [4] = system: DIPGX9 (diffuse intrinsic pontine glioma line)
# Summary of the method: as §1
# [5] = system: HGGX39 (paediatric high-grade glioma line)
# Summary of the method: as §1
# [6] = system: HGGX6 (H3.3 G34R paediatric high-grade glioma line)
# Summary of the method: as §1
# [7] = system: HNSC
# Summary of the method: as §1
# [8] = system: SUDIPGIV (diffuse intrinsic pontine glioma line)
# Summary of the method: as §1
# [9] = system: SUDIPGVI (diffuse intrinsic pontine glioma line)
# Summary of the method: as §1
# [10] = system: SUDIPGXIII (diffuse intrinsic pontine glioma line)
# Summary of the method: as §1
SMILES,growth inhibition [1],growth inhibition [2],growth inhibition [3],growth inhibition [4],growth inhibition [5],growth inhibition [6],growth inhibition [7],growth inhibition [8],growth inhibition [9],growth inhibition [10]
CC(c1cc2ccccc2s1)N(O)C(N)=O (stereo not given),0.492%,-0.829%,0.715%,-0.313%,-0.313%,-1.42%,-0.145%,-2.98%,-1.81%,0.685%
CCN(CC)CC(=O)Nc1c(C)cccc1C,1.31%,0.211%,2.14%,1.09%,2.87%,0.583%,1.55%,0.232%,2.37%,1.3%
Cc1cc2nc3c(=O)[nH]c(=O)nc-3n(C[C@H](O)[C@H](O)[C@H](O)CO)c2cc1C,-1.75%,2.89%,0.461%,-0.233%,2.78%,-1.29%,6.98%,4.43%,2.29%,1.1%
CC(C(=O)O)c1cccc(Oc2ccccc2)c1 (stereo not given),1.86% and -0.732%,4.27% and 0.295%,0.905% and -1.45%,0.241% and -0.0623%,1.32% and -0.621%,2.03% and -0.313%,0.908% and -1.16%,-2.87% and -3.43%,3.45% and 0.152%,0.892% and 1.49%
COCCOC(=O)C1=C(C)NC(C)=C(C(=O)OC/C=C/c2ccccc2)C1c1cccc([N+](=O)[O-])c1 (stereo not given),2.85%,2.42%,5.44%,5.34%,5.91%,4.61%,5.17%,6.24%,3.03%,0.864%
CS(=O)(=O)c1ccc(C(=O)Nc2ccc(Cl)c(-c3ccccn3)c2)c(Cl)c1,2.56%,2.2%,3.42%,7.16%,5.46%,2.09%,4.02%,0.0205%,4.38%,-0.808%
CC1(C)S[C@@H]2[C@H](NC(=O)[C@H](N)c3ccccc3)C(=O)N2[C@H]1C(=O)O,0.915% and -0.852%,0.428% and -3.6%,-0.263% and 0.439%,2.01% and -1.14%,0.0853% and 0.776%,0.491% and -0.506%,-1.66% and -0.947%,0.0994% and -1.08%,1.4% and -3.54%,0.006% and 0.466%
COc1ccc(CN2CCN(C(c3ccc(F)cc3)c3ccc(F)cc3)CC2)c(OC)c1OC,3.37%,4.29%,2.14%,3.16%,7.88%,4.43%,7.5%,2.85%,3.72%,-11.1%
N[C@@H]1CCCCN(c2c(F)cc3c(=O)c(C(=O)O)cn(C4CC4)c3c2Cl)C1,-3.25%,-0.479%,-2%,-1.55%,-1.72%,-3.25%,-0.931%,-3.46%,-2.21%,-0.978%
CCc1c2c(nc3ccc(OC(=O)N4CCC(N5CCCCC5)CC4)cc13)-c1cc3c(c(=O)n1C2)COC(=O)[C@]3(O)CC,6.04% and 11.2%,2.87% and 1.26%,5% and 16.3%,7.83% and 32.1%,13.7% and 30.1%,7.49% and 10.4%,55.3% and 54.4%,49.3% and 46.9%,1.04% and 3.21%,-12% and 3.28%
CCN1CCN(C(=O)N[C@@H](C(=O)N[C@@H]2C(=O)N3[C@@H]2SC(C)(C)[C@@H]3C(=O)O)c2ccccc2)C(=O)C1=O,-0.286%,0.221%,-0.734%,-1.09%,-0.282%,0.186%,-1.83%,-0.166%,0.068%,-11.8%
CCOC(=O)OC(C)OC1=C(C(=O)Nc2ccccn2)N(C)S(=O)(=O)c2ccccc21 (stereo not given),-0.868%,0.235%,-2.67%,-1.56%,-0.486%,-1.42%,-2.72%,-2.47%,-3.26%,-1.05%
CCCN(CCC)CCc1cccc2c1CC(=O)N2,-1.21%,-2.23%,1.15%,0.189%,2.83%,-2.51%,0.584%,0.852%,2.13%,-0.826%
CC(C)OC(=O)C(C)(C)Oc1ccc(C(=O)c2ccc(Cl)cc2)cc1,3.79%,2.12%,2.17%,2.82%,2.79%,-3.05%,54.6%,1.24%,2.08%,0.0771%
CN1C(CCl)Nc2cc(Cl)c(S(N)(=O)=O)cc2S1(=O)=O (stereo not given),1.82%,1.82%,1.38%,0.87%,2.55%,3.08%,1.19%,0.139%,1.21%,-13.7%
O=C(O)c1cc(=O)c2c(OCC(O)COc3cccc4oc(C(=O)O)cc(=O)c34)cccc2o1,-1.5%,1.34%,-1.58%,0.155%,-0.164%,1.99%,-1.63%,-0.417%,-0.328%,1.77%
Nc1ccn(C[C@@H](CO)OCP(=O)(O)O)c(=O)n1,1.21%,2.43%,1.32%,1.05%,-0.556%,-0.434%,3.12%,2.09%,1.15%,1.19%
CS(=O)(=O)c1ccc([C@@H](O)[C@@H](CF)NC(=O)C(Cl)Cl)cc1,3.83%,-0.106%,1.63%,2.53%,12.9%,5.33%,15.9%,24.6%,2.59%,38%
O=C1c2ccccc2C(=O)C1c1ccccc1,-0.501%,-1.03%,-0.877%,-0.146%,1.52%,0.118%,-1.43%,0.701%,0.683%,0.357%
COc1cc2/c(=N/c3ccc(Br)cc3F)nc[nH]c2cc1OCC1CCN(C)CC1,11.5%,2.67%,4.34%,7.45%,11.1%,10.7%,9.55%,-1.09%,-4.91%,0.39%

SMILES,growth inhibition [1],growth inhibition [2],growth inhibition [3],growth inhibition [4],growth inhibition [5],growth inhibition [6],growth inhibition [7],growth inhibition [8],growth inhibition [9],growth inhibition [10]
CN(C)CCOC(C)(c1ccccc1)c1ccccn1 (stereo not given),-1.53%,-0.506%,0.0494%,-1.25%,0.245%,-0.355%,-1.65%,-0.218%,-0.777%,0.1%
Oc1ccc(OCc2ccccc2)cc1,2.78%,-1.94%,5.44%,2.61%,1.21%,1.02%,10.9%,-2.99%,-1.42%,-1.26%
N=C(N)N/N=C/c1c(Cl)cccc1Cl,1.41%,1.84%,1.08%,1.59%,4.69%,2.81%,1.67%,7.04%,3.21%,1.52%
CCOC(=O)C1=C(C)NC(C)=C(C(=O)OC)C1c1cccc(Cl)c1Cl (stereo not given),2.2%,0.16%,2.82%,2.94%,6.84%,-1.45%,5.27%,3.57%,1.79%,-2.05%
C[C@H]1[C@H](NC(=O)/C(=N\OC(C)(C)C(=O)O)c2csc(N)n2)C(=O)N1S(=O)(=O)O,1.82%,1.51%,2.55%,1.75%,2.62%,1.95%,1.91%,1.35%,3.09%,1.38%
COc1ccc(C(=O)CC(=O)c2ccc(C(C)(C)C)cc2)cc1,-1.88%,-1.81%,-1.16%,-0.752%,-2.78%,-0.501%,-0.539%,-0.769%,-2.64%,-0.991%
O=C(NC(Cc1cc(=O)[nH]c2ccccc12)C(=O)O)c1ccc(Cl)cc1 (stereo not given),0.575%,0.0807%,-1.26%,0.987%,0.192%,0.202%,-1.11%,-0.753%,0.645%,0.24%
CN1CCCCC1CCN1c2ccccc2Sc2ccc([S+](C)[O-])cc21 (stereo not given),-1.62%,1.07%,-1.12%,-0.108%,-0.329%,-0.926%,1.22%,-1.02%,-0.796%,1.03%
CC1CCc2cc(F)cc3c(=O)c(C(=O)O)cn1c23 (stereo not given),-0.61%,1.22%,0.338%,-0.551%,1.41%,2.29%,0.388%,-1.52%,0.839%,-18.7%
COCCOC(=O)C1=C(C)NC(C)=C(C(=O)OC(C)C)C1c1cccc([N+](=O)[O-])c1 (stereo not given),-0.32%,0.964%,-0.466%,0.313%,1.43%,-1.47%,2.29%,0.263%,1.28%,2.89%
Nc1ncn(C2OC(CO)C(O)C2O)c(=O)n1 (stereo not given),3.4%,-0.711%,5.91%,7.54%,4.31%,1.61%,55.5%,16.7%,0.0997%,-1.9%
Nc1ccn(C2CSC(CO)O2)c(=O)n1 (stereo not given),0.0189%,0.319%,-0.231%,0.518%,0.787%,-0.895%,1.26%,-0.385%,1.46%,0.705%
CCCCCCNC(=O)n1cc(F)c(=O)[nH]c1=O,5.51%,0.97%,4.27%,14%,6.44%,9.38%,24.6%,11.2%,3.57%,2.43%
CCOC(=O)c1ccc(C#Cc2ccc3c(c2)C(C)(C)CCS3)nc1,3.83%,-0.285%,6.1%,9.38%,8.54%,6.5%,6.59%,8.53%,4.1%,1.82%
CN1C(C(=O)Nc2ccccn2)=C(O)c2sc(Cl)cc2S1(=O)=O,-1.88%,-0.653%,-2.4%,0.761%,-1.26%,-0.605%,-1.13%,-7.21%,-0.634%,2.15%
N#CC(c1ccc(Cl)cc1)c1c(Cl)cc(-n2ncc(=O)[nH]c2=O)cc1Cl (stereo not given),-3.67%,-2.44%,-2.85%,-2.54%,-2.75%,-3.94%,-1.15%,-2.27%,-3.68%,0.254%
CCOC(=O)[C@H](CCc1ccccc1)N[C@H]1CCCN2CCC[C@@H](C(=O)O)N2C1=O,2.06%,3.84%,3.15%,2.7%,2.78%,1.01%,9.63%,0.443%,4.92%,-0.861%
C=CC(=O)N1CCC[C@@H](n2nc(-c3ccc(Oc4ccccc4)cc3)c3c(N)ncnc32)C1,6.19%,0.894%,0.519%,7.17%,1.36%,12.5%,10.8%,-2.32%,2.15%,-9.86%
OC(CNCC(O)C1CCc2cc(F)ccc2O1)C1CCc2cc(F)ccc2O1 (stereo not given),4.79%,3.01%,2.85%,4%,4.24%,6.9%,2.72%,2.21%,-0.86%,2.62%
CC(C)NCC(O)c1cc(O)cc(O)c1 (stereo not given),-0.101%,1.67%,1.75%,1.82%,2.87%,-1.68%,27.3%,2.27%,-0.181%,-0.215%
